The supplement of paper PMC10849652
The full data set covers some 8,800 targets. This sample favours those with a hit. About 0.5% of all pairs of compound and target were hits. Values without a mark were called inactive.

Key:
Assay in all cases: log2 fold change, soluble protein after heating vs DMSO (PISA); higher = thermal stabilisation; K562 lysate, 10 uM; active = over 0.2 and 3.5 SD of the protein, either way, in both replicates (recomputed)
erlotinib = compound: C#Cc1cccc(Nc2ncnc3cc(OCCOC)c(OCCOC)cc23)c1 [erlotinib]
How it was run: (§1)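 Following dounce homogenisation of K562 pellets in PBS pH 7.4 with 1 mM MgCl2, crude extract at 1 mg/mL protein was incubated for 30 min with 10 μM compound. Aliquots were then heated for 3 min over 48°C-58°C and pooled, NP-40 was added to 0.5% at 4°C, and soluble protein was recovered as the supernatant at 21,000xg for 90 min. Channel-sum-equalised TMTpro 16plex LC-MS/MS quantified this protein. Each value, from duplicates, is a log-two fold change in thermal stability relative to solvent controls.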

[1] = compound: C/C(=N\NC(=O)C1=CC(=CC=C1)S(=O)(=O)N2CCOCC2)/C3=C(C=CC(=C3)Cl)O
How it was run: as §1

[2] = compound: C1=CC(=CC=C1C2=NC3=C(N2)C=C(C=C3)C(=O)N)OC4=CC=C(C=C4)Cl
How it was run: as §1

[3] = compound: C1=CC2=C(C=CC(=C2)/C=C\3/C(=O)NC(=NCC4=CC=CS4)S3)N=C1
How it was run: as §1

[4] = compound: C1=CC2=NC=CN=C2C=C1/C=C/3\C(=O)NC(=O)S3
How it was run: as §1

[5] = compound: C1=CC=C(C=C1)C2=NC(=C(N2)C3=CC=NC=C3)C4=CC(=C(C=C4)Cl)O
How it was run: as §1

[6] = compound: C1=CC=C2C(=C1)C3=NNC4=CC=CC(=C43)C2=O
How it was run: as §1

[7] = compound: C1CCN(C1)C(=O)NC2=CC=CC(=C2)NC3=NC=C(C(=N3)NCCC4=CN=CN4)Br
How it was run: as §1

[8] = compound: C1CN(CCC1(CC2=CC=C(C=C2)Cl)N)C3=NC=NC4=C3C=CN4
How it was run: as §1

IRAK-1-4 Inhibitor I = compound: C1COCCN1CCN2C3=CC=CC=C3N=C2NC(=O)C4=CC(=CC=C4)[N+](=O)[O-] [IRAK-1-4 Inhibitor I]
How it was run: as §1

ibrutinib = compound: C=CC(=O)N1CCC[C@@H](n2nc(-c3ccc(Oc4ccccc4)cc3)c3c(N)ncnc32)C1 [ibrutinib]
How it was run: as §1

[9] = compound: CC(=O)c1cnc2ccc(-c3cc(Cl)c(O)c(Cl)c3)nc2c1N[C@H]1CC[C@H](CN(C)C)CC1
How it was run: as §1

ralimetinib = compound: CC(C)(C)Cn1c(N)nc2ccc(-c3[nH]c(C(C)(C)C)nc3-c3ccc(F)cc3)nc21 [ralimetinib]
How it was run: as §1

[10] = compound: CC(C)(O)CC(=O)NCCn1ccc2ncnc(Nc3ccc(Oc4cccc(C(F)(F)F)c4)c(Cl)c3)c21
How it was run: as §1

[11] = compound: CC(C)C1=C2N=C(C=C(N2N=C1)NCC3=CC=CC=C3)NCCCCCCN
How it was run: as §1

[12] = compound: CC1=C(C(CC(=O)N1)C2=CC=C(C=C2)C(F)(F)F)C(=O)NC3=C(C=C4C(=C3)C=NN4)F
How it was run: as §1

[13] = compound: CC1=C(C2=C(C=C1)C(=O)C3=CC=CC=C3N2CCCN)C
How it was run: as §1

[14] = compound: CC1=C(C=C(C=C1)NC(=O)C2=CC(=CC=C2)C(C)(C)C#N)NC3=CC4=C(C=C3)N=CN(C4=O)C
How it was run: as §1

[15] = compound: CC1=C(C=C(C=C1)NC(=O)C2=CC(=CC=C2)N(C)C)NC(=O)C3=CC=C(C=C3)O
How it was run: as §1

[16] = compound: CC1=CC=C(C=C1)SC2=C3C=C(SC3=CN=C2)C(=O)N
How it was run: as §1

Sequence of UniProt Q8TCT8 (Q8TCT8 whole entry, looked up): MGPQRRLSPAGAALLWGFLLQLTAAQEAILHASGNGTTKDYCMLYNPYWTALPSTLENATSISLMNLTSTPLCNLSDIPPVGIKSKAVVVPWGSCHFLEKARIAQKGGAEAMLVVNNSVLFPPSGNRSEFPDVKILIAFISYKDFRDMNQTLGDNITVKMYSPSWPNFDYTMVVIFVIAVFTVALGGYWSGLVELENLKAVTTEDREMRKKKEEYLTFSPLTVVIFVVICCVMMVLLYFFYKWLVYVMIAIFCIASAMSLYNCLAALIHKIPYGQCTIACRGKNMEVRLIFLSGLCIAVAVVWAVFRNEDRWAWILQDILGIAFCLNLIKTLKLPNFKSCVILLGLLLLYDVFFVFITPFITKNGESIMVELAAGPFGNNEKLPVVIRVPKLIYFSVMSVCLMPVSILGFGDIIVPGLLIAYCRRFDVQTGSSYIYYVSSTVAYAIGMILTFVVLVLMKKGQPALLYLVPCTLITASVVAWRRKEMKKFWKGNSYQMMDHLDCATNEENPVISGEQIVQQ
Sequence of UniProt Q9H2D1 (Q9H2D1 whole entry, looked up): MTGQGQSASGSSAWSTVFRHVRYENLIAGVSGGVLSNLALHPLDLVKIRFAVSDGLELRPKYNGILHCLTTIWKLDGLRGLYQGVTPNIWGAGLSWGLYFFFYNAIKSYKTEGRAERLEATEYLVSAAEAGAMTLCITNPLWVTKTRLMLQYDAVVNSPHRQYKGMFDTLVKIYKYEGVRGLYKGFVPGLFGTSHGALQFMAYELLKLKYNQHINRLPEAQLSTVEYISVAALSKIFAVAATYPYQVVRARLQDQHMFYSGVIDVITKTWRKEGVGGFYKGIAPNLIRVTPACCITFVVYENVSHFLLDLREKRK
Sequence of UniProt Q9BVQ7 (Q9BVQ7 whole entry, looked up): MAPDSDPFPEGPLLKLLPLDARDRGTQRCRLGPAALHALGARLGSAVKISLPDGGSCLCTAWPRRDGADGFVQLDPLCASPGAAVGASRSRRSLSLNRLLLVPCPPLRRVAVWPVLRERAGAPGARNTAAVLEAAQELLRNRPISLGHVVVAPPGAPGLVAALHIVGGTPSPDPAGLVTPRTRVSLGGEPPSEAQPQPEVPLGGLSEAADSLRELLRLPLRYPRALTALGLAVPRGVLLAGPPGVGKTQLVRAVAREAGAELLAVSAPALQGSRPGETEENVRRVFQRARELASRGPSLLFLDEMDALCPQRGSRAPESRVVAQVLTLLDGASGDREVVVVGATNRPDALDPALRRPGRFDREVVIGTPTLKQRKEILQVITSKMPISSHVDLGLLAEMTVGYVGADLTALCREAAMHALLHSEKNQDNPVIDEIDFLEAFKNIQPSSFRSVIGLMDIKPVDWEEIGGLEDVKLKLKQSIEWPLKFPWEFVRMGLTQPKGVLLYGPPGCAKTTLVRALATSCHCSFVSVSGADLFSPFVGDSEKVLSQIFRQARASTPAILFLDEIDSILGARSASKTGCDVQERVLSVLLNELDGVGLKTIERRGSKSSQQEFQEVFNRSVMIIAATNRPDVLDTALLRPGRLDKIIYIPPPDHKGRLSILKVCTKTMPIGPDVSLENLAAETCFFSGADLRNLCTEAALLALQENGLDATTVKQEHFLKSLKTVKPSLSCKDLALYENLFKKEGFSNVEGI
Sequence of UniProt P35610 (P35610 whole entry, looked up): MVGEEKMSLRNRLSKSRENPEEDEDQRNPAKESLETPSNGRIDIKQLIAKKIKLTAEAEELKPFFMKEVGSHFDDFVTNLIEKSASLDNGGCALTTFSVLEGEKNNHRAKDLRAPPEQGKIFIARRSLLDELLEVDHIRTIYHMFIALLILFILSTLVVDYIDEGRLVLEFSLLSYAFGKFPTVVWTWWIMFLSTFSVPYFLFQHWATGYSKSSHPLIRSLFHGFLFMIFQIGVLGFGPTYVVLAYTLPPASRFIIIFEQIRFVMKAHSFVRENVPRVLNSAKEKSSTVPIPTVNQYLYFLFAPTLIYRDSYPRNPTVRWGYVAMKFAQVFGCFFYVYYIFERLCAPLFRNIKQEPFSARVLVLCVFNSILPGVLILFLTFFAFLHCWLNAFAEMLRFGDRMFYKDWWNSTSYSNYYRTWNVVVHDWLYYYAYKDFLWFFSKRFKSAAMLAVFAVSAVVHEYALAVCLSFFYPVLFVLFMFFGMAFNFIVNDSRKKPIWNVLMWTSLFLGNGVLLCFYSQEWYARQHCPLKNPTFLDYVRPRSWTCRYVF
Sequence of UniProt O60225 (O60225 whole entry, looked up): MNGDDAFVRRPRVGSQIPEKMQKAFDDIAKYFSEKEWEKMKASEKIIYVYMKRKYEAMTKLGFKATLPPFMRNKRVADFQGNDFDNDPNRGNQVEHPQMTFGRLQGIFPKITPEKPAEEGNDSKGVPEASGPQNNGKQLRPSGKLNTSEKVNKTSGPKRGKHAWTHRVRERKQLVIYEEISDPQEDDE
Sequence of UniProt Q9UPR3 (Q9UPR3 whole entry, looked up): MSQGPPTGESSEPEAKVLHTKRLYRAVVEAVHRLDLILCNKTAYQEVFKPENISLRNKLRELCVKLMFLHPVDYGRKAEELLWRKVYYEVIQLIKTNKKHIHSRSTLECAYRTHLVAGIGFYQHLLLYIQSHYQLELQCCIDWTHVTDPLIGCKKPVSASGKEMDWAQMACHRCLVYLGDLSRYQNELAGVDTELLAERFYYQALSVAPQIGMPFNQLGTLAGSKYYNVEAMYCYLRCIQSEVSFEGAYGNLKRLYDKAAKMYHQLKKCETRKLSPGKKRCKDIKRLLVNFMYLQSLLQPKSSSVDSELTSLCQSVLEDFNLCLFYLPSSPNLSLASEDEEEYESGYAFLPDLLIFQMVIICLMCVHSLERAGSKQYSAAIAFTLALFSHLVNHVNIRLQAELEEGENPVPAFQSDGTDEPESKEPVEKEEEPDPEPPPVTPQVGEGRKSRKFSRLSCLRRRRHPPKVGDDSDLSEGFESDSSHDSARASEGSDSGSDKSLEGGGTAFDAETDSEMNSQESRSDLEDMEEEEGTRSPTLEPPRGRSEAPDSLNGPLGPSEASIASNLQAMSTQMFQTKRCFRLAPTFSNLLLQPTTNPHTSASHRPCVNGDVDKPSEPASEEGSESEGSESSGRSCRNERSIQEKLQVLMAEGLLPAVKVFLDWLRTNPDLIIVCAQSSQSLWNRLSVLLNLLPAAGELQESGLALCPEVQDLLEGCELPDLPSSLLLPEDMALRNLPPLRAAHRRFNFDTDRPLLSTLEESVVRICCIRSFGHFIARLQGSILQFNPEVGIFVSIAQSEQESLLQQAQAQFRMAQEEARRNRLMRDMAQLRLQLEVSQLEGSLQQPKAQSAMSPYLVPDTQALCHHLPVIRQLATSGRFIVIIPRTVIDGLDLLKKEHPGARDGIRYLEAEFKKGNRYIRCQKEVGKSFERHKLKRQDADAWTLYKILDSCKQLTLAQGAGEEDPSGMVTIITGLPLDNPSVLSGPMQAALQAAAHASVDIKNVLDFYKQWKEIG
Sequence of UniProt Q96EX1 (Q96EX1 whole entry, looked up): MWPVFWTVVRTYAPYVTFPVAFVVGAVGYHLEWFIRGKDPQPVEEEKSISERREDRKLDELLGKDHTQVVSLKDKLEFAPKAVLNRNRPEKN
Sequence of UniProt P10124 (P10124 whole entry, looked up): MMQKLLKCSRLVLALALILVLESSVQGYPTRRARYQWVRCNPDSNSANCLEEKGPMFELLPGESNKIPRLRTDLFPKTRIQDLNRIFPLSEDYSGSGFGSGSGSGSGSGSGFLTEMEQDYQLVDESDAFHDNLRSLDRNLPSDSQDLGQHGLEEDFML
Sequence of UniProt Q9NP59 (Q9NP59 whole entry, looked up): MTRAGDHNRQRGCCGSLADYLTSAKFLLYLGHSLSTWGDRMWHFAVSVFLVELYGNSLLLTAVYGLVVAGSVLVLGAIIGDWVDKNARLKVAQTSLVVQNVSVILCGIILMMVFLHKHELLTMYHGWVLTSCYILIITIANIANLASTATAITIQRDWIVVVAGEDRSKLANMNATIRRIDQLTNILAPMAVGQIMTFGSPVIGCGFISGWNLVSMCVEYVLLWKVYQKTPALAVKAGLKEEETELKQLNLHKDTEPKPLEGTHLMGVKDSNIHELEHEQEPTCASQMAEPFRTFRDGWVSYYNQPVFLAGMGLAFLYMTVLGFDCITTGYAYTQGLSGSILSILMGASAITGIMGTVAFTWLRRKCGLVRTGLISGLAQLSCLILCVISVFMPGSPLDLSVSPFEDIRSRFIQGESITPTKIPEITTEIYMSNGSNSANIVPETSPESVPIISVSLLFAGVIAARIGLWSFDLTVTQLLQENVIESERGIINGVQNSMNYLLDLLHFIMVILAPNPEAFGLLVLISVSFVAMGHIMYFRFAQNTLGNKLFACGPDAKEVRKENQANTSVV
Sequence of UniProt O95149 (O95149 whole entry, looked up): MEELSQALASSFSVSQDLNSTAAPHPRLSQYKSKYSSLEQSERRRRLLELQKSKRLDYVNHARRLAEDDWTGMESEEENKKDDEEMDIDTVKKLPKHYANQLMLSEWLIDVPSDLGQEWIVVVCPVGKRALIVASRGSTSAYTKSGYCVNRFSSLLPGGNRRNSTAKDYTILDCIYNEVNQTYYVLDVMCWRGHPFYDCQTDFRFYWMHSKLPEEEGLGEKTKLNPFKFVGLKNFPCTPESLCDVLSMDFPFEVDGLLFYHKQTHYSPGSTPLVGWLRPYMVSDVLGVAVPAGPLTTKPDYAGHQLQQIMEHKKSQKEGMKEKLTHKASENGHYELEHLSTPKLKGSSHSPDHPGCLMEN

Row | Target | log2 fold change (erlotinib) | log2 fold change [1] | log2 fold change [2] | log2 fold change [3] | log2 fold change [4] | log2 fold change [5] | log2 fold change [6] | log2 fold change [7] | log2 fold change [8] | log2 fold change (IRAK-1-4 Inhibitor I) | log2 fold change (ibrutinib) | log2 fold change [9] | log2 fold change (ralimetinib) | log2 fold change [10] | log2 fold change [11] | log2 fold change [12] | log2 fold change [13] | log2 fold change [14] | log2 fold change [15] | log2 fold change [16]
1 | SYNE2 isoform 2 (UniProt Q8WXH0) | -0.09 | -0.069 | -0.023 | -0.156 | -0.04 | -0.015 | -0.146 | -0.064 | 0.037 | 0.127 | 0 | -0.003 | 0.018 | -0.076 | -0.106 | -0.153 | -0.047 | 0.04 | -0.005 | 0.006
2 | SLC25A32 (UniProt Q9H2D1) | 0.035 | 0.02 | -0.062 | 0.011 | -0.013 | -0.027 | 0.056 | 0.018 | -0.002 | 0.029 | 0.029 | 0.005 | 0.006 | -0.017 | -0.017 | -0.03 | -0.031 | 0.048 | -0.021 | -0.007
3 | SLC40A1 (UniProt Q9NP59) | 0.188 | -0.035 | 0.233 | 0.042 | – | -0.052 | -0.122 | -0.015 | 0.05 | 0.048 | – | -0.028 | -0.037 | -0.096 | 0.042 | -0.017 | 0.049 | -0.034 | 0.041 | -0.055
4 | SNUPN (UniProt O95149) | -0.048 | -0.116 | 0.3 | 0.024 | 0.035 | 0.069 | 0.009 | 0.02 | -0.039 | -0.001 | -0.072 | 0.001 | -0.008 | -0.068 | -0.116 | -0.065 | – | 0.001 | -0.036 | 0.027
5 | SORBS3 (UniProt O60504) | -0.01 | 0.028 | 0.021 | 0.018 | -0.054 | -0.092 | 0.057 | 0.09 | 0.129 | 0.088 | -0.005 | 0.067 | 0.099 | -0.113 | -0.035 | – | -0.158 | 0.046 | -0.05 | -0.114
6 | SMIM12 (UniProt Q96EX1) | 0.048 | -0.105 | -0.024 | -0.042 | -0.026 | 0.024 | -0.009 | 0.075 | 0.008 | -0.009 | 0.04 | 0.013 | 0.021 | -0.049 | -0.024 | -0.008 | -0.002 | 0.038 | -0.064 | -0.011
7 | SSX5 isoform 2 (UniProt O60225) | -0.302 | 0.12 | -0.142 | 0.195 | -0.125 | 0.043 | -0.027 | 0.23 | -0.219 | 0.007 | -0.081 | 0.028 | 0 | 0.032 | -0.261 | -0.089 | – | – | -0.018 | -0.003
8 | SMG5 (UniProt Q9UPR3) | -0.037 | -0.038 | 0.028 | -0.008 | -0.012 | -0.074 | -0.035 | -0.004 | -0.043 | 0.007 | -0.041 | 0.048 | 0.021 | -0.032 | -0.037 | 0.071 | 0.015 | -0.117 | 0.057 | 0.024
9 | SPATA5L1 (UniProt Q9BVQ7) | 0.09 | -0.053 | -0.017 | 0.044 | 0.004 | 0.069 | 0.01 | 0.027 | 0.032 | 0.015 | -0.007 | 0.02 | 0.037 | -0.054 | 0.018 | -0.004 | -0.052 | -0.007 | 0.026 | -0.008
10 | SRGN (UniProt P10124) | -0.034 | 0.023 | 0.051 | -0.019 | 0.05 | 0.051 | -0.069 | 0.065 | -0.139 | 0.013 | 0.109 | 0.084 | 0.001 | -0.159 | -0.018 | – | -0.079 | 0.104 | -0.064 | -0.064
11 | SOAT1 (UniProt P35610) | 0.06 | -0.007 | -0.042 | 0 | -0.048 | 0.056 | -0.058 | -0.056 | -0.019 | 0 | 0.043 | 0.017 | 0.151 | -0.107 | -0.055 | -0.046 | -0.022 | 0.1 | -0.012 | 0.019
12 | SYK (UniProt P43405) | -0.004 | -0.007 | 0.017 | 0.039 | -0.033 | 0.021 | – | -0.013 | -0.038 | 0.053 | -0.09 | -0.041 | -0.025 | -0.103 | 0.051 | -0.055 | -0.114 | -0.001 | 0.027 | -0.065
13 | SPPL2A (UniProt Q8TCT8) | 0.005 | -0.007 | 0.118 | -0.104 | -0.011 | -0.07 | -0.141 | -0.082 | -0.644 (active) | 0.014 | -0.081 | 0.154 | -0.152 | -0.219 | 0.004 | – | – | 0.138 | 0.091 | -0.008
